Tau fibril FP: inhibitors of human tau fibril formation; P10636; Potency, µM (doses to about 57.7 µM), without a hit: at the top dose activity, negative = inhibition, usual class: inhibitors; K18 P301L tau heparin fibrillization, Alexa594 FP, 6 h; actives 0.39% (n = 280,000); further: potency means the concentration at half of the fitted maximal effect; on the % scale 0 is the no-effect control and ±100 the full control effect; nearly all actives have a fitted effect of over 55% in size
Target sequence (P10636 561-689 P618L limits assumed): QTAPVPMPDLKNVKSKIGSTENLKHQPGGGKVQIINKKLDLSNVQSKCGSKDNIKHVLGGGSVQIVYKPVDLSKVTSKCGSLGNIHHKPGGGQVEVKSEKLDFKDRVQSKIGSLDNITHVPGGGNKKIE
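Recombinant K18 P301L […], labeled with Alexa 594 at 0.24 uM over 15 uM unlabeled; heparin inducer 20 uM final; 37 C, 6 hr; FP endpoint.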
Tau ThT inhib: blocks human tau fibril formation measured by thioflavin T; actives 2.1% (n = 270,000); Potency, µM (series often up to 57.4 µM), without a hit: at the highest dose activity, negative = inhibition, actives largely listed as inhibitors; recombinant tau K18 P301L, heparin-induced fibrillization, ThT fluorescence; AID 1460; P10636; further: potency means the concentration at half of the fitted maximal effect; on the % scale 0 is the no-effect control and ±100 the full control effect; nearly all actives have a fitted effect of over 55% in size
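ThT emission at 510 nm, taken 1 hr after adding 30 uM dye, quantifies aggregates formed when 20 uM heparin acts on human tau K18 P301L for 6 hr at 37 C.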
Tau fluor cs: counter-screen for tau fibril formation inhibitors; tau K18 P301L Alexa594 fluorescence, heparin fibrillization; Potency, µM (highest dose often 57.7 µM), for the others: top-dose activity change, negative = decrease; actives 0.93% (n = 280,000); AID 1463; further: potency means the concentration at half of the fitted maximal effect; on the % scale 0 is the no-effect control and ±100 the full control effect; nearly all actives have a fitted effect of over 55% in size
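Human tau K18 P301L (15 uM unlabeled, 0.24 uM Alexa 594-labeled) in 100 mM sodium acetate pH 7 with 20 uM heparin, 6 hr at 37 C. ThT 30 uM added, 1 hr ambient; Alexa 594 FP and total fluorescence read at 555/632 nm.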
TRb-SRC2 inh: disrupts binding of human TR beta to SRC2; P10828; actives 0.065% (n = 280,000); Potency, µM (top dose mostly 106 µM), inactives show at the highest dose activity change, negative = inhibition, most hits filed as inhibitors; TRbeta-SRC2 peptide binding, fluorescence polarization; receptor liganded with 1 µM T3;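 further: potency means the concentration at half of the fitted maximal effect; plate controls were bound peptide for no effect and peptide without receptor for full effect; nearly all actives have a fitted effect of over 50% in size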
Target sequence (P10828 whole entry, looked up): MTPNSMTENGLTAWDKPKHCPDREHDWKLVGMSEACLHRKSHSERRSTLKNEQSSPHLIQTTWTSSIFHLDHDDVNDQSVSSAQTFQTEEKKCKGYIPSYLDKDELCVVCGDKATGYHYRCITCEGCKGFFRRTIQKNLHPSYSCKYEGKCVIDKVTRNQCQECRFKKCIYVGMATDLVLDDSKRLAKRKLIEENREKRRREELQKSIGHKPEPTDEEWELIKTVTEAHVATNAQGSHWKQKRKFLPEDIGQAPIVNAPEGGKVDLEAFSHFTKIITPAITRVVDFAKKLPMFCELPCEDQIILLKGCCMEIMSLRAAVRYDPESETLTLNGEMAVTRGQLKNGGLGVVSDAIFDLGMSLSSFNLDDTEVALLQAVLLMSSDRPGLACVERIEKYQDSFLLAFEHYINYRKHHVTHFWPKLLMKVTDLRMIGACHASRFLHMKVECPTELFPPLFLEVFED
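Polarization signal, normalized between peptide-alone and full complex controls, measured compound effects on T3-liganded human TRb LBD (0.6 uM) binding 20 nM Texas Red SRC2 peptide after 5 hr.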
TR SRC2 fluor cs: counter-screen for TRb-SRC2 inhibitors: fluorescence interference. TRb/SRC2 Texas Red total fluorescence interference. Potency, µM (top dose mostly 106 µM), without a hit: at the highest dose fluorescence change, negative = quenching. actives 0.29% (n = 280,000); active means well fitted curve in either direction with a large enough effect; inconclusive means small, poorly fitted or top-dose-only effect; further: potency means the concentration at half of the fitted maximal effect; on the % scale 0 is the no-effect control and ±100 the full control effect
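Flags fluorescent or light-absorbing compounds by total fluorescence, S + 2P, at 555 nm excitation and 632 nm emission. Mixture: 20 nM Texas Red SRC2 peptide, 0.6 uM human TRb LBD, 1 uM T3, 5% DMSO; compound exposure 5 h at ambient temperature.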
Tau TEM fibril: Inhibits tau K18 fibrillization by TEM grading; recombinant tau K18 P301L fibrillization, TEM grading; active compounds read high; shares compounds with Tau ThT inhib; fibril grade (0 = clumped fibrils, 4 = only tiny pieces) (concentration not given with the values); actives 70% (n = 45);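 active means compounds whose electron micrographs showed tau fibrils broken into shorter filaments or fragments, graded high on fibril breakup; inconclusive means micrographs gave an unclear fibril picture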
tau fibril sed: tau fibrillization inhibition by sedimentation; shares compounds with Tau ThT inhib; recombinant tau K18 P301L (four-repeat tau fragment), sedimentation SDS-PAGE densitometry; inhibition, % at 100 µM; actives 50% (n = 110); in the data active means inhibition above about 40%; inconclusive means no clear call, values can overlap the other calls; inactive means below about 18%
An asterisk follows results filed as active; u = inconclusive; x = not tested or not shown; [ ] = another dose, or the depositor's remark. This is a sample that favours compounds with a hit; in the whole collection about 3.1% have one here. Unless noted, the call rests on the fitted dose curve; in most records, active means well fitted curve in the direction sought with a large enough effect; inconclusive means small, poorly fitted or top-dose-only effect, or another doubt; inactive means no such curve, though single readings can be large; an effect the other way counts as inactive or inconclusive.

SMILES	Tau fibril FP	Tau ThT inhib	Tau fluor cs	TRb-SRC2 inh	TR SRC2 fluor cs	others
CCOC(=O)c1ccc(S(=O)(=O)Nc2nc3cc(S(=O)(=O)NC4=NCCCCC4)ccc3s2)cc1	16µM*	11µM*	u	-2%	0%	Tau TEM fibril=2*;tau fibril sed=68*
CCC(C)C(=O)Nc1nc(C)c(-c2csc(Nc3cc(Cl)ccc3OC)n2)s1 (stereo unspecified)	7%	u	13µM*[quencher]	-3%	10%
Nc1scc2c(CO)nn(-c3ccccc3)c(=O)c12	x	x	x	x	x	tau fibril sed=81*
Cc1ccc(C)c(CSc2c(C(C)C)cnc3c2c(=O)n(C)c(=O)n3C)c1	-2%	-13%	-4%	1%	-1%
O=C(O)CCC(=O)Nc1ccc(-n2ccc(C(F)(F)F)n2)cc1	-6%	x	-7%	-7%	-2%
CCCCCCC(=O)Nc1nc(C)c(-c2csc(Nc3cc(Cl)ccc3C)n2)s1	11%	u	u	-1%	-3%
c1ccc(-c2ccc(-c3ccccc3)cc2)cc1	x	x	x	5%[201 µM]	1%[201 µM]
CCC(=O)N1CCN(c2ccc(NC(=O)c3ccc([N+](=O)[O-])o3)cc2Cl)CC1	3%	11µM*	u	1%	2%
CNCc1ccccc1Sc1cc(O)ccc1O	32µM*	18µM*	18µM*[quencher]	-7%	-5%
CCOC(=O)N1CCc2c(sc(NCc3ccc(OC)c(Br)c3)c2C(=O)Nc2cc(OC)ccc2OC)C1	-2%	14µM*	u	-3%	-4%
COc1ccccc1CNC(=O)C1(c2cccs2)CCOCC1	-3%	-8%	-6%	-7%	-1%
O=S(=O)(c1ccc(N=C2NN=C(c3cc(F)ccc3F)CS2)cc1)N1CCOCC1	u	6.3µM*	u	-6%	-3%	Tau TEM fibril=3*;tau fibril sed=44*
Cc1ccccc1N/N=C/c1sc(=O)n(Cc2cccc(C(=O)O)c2)c1Cl	-7%	28µM*	u	1%	-6%
Cc1cc2c(N)cccc2nn1	u	3.2µM*	u	3%	-1%	Tau TEM fibril=3*;tau fibril sed=64*
CN(C)/C=C1/C(=O)N(c2ccc([N+](=O)[O-])cc2)N=C1c1ccccc1	-11%	22µM*	u	8%	-11%
CC1CCN(S(=O)(=O)c2ccc3ncn(CC(=O)Nc4ccccc4C(F)(F)F)c(=O)c3c2)CC1	-10%	1%	u	3%	-1%
COC(=O)C1=C[C@@H](C(=O)OC)C2C3=C(C(=O)[C@@]2(CC(C)C)NC(=O)c2ccccc2)[C@H](C)n2c(=O)n(C)c(=O)n2[C@@H]3C1 (stereo partly specified)	x	x	x	-8%	-2%
Cc1cc([N+](=O)[O-])nn1CCCC(=O)Nc1ccc(Cl)cc1Cl	-5%	2%	-5%	1%	-3%
Nc1nn(-c2ccccc2)c(=O)c2c(N)scc12	x	x	x	x	x	tau fibril sed=86*
CCOc1ccc(CC2S/C(=N/N=C/c3ccco3)NC2=O)cc1 (stereo unspecified)	-5%	2%	-5%	3%	-1%
CCCCC(CC)CNCC(CC)CCCC (stereo unspecified)	x	x	x	2%	-2%
CN(C)c1ccc(-c2cc[nH]c(=O)c2N)cc1	x	x	x	x	x	Tau TEM fibril=3*;tau fibril sed=68*
CCn1c2c(c(=O)n3ncc(C(=O)Nc4ccc(C(=O)OC)cc4)c13)CN(Cc1ccc(OC)cc1)CC2	-11%	u	-23%	6%	-23%
Cc1cc(O)c(/C=N/OCc2ccc(Cl)cc2Cl)c(=O)o1	-2%	-7%	-2%	6%	4%
Cc1ccc(N2C(=O)SC(Cc3ccccc3)C2=O)cc1 (stereo unspecified)	u	u	-24%	-10%	-1%	Tau TEM fibril=u;tau fibril sed=u
SMILES	Tau fibril FP	Tau ThT inhib	Tau fluor cs	TRb-SRC2 inh	TR SRC2 fluor cs	others
O=C(c1cnn(-c2cccc(F)c2)c1-n1cccc1)N1CCN(c2ccccc2F)CC1	5%	-1%	-11%	4%	1%
CN(C)c1ccc2c(O)cc(=O)n(C)c2c1	22µM*	25µM*	-27%	u	-5%
CN(C)S(=O)(=O)c1cccc(N=C2NN=C(c3ccccc3)CS2)c1	u	8.9µM*	u	-5%	-5%	Tau TEM fibril=3*;tau fibril sed=u
Cc1cccc(NC(=O)C2CCN(c3nc4ccccc4[nH]3)CC2)c1C	-3%	-16%	-4%	-6%	-1%
C=CC[n+]1c(-c2ccc(OCC)cc2)csc1NNC(=O)Nc1ccccc1	-8%	13µM*	u	2%	-1%
CCOc1ccc(N/C=C/C(=O)c2ccccc2)c([N+](=O)[O-])c1	-9%	1.4µM*	u	-11%	5%
Cc1nc(N=Nc2ccc(O)cc2)n[nH]1	-7%	-14%	-2%	0%	-2%
Cc1nc2ccccc2oc1=O	10%	u	u	2%	-3%	tau fibril sed=13
COc1cc(-c2ccno2)ccc1S(=O)(=O)N1CCN(c2cc(C)ccc2C)CC1	-16%	-7%	u	-3%	2%
CN(C)c1nc(C=C(C#N)C#N)c(Cl)n1-c1ccc(F)cc1	u	14µM*	-29%	1%	-1%
NC(=O)c1nn(-c2ccccc2)c(=O)c2c(N)scc12	x	x	x	x	x	tau fibril sed=89*
CCOC(=O)c1nn(-c2ccccc2)c(=O)c2c(NC(C)=O)scc12	-4%	2%	-7%	4%	-2%	tau fibril sed=11
COC(=O)c1ccccc1NC(=O)CSc1nc2sc3c(c2c(=O)[nH]1)CCCC3	14µM*	7.9µM*	u	-2%	2%	Tau TEM fibril=2*;tau fibril sed=58*
COc1ccc(C(=O)/C=C/c2ccccc2)c(O)c1	14%	u	1%	0%	-2%
COc1ccc(COc2cc(-c3cccc(OC)c3)nc3ccc(N)cc23)cc1	u	u	13µM*[quencher]	4%	-5%
Nc1nc2cc(S(=O)(=O)NC3=NCCCCC3)ccc2s1	u	5µM*	-25%	-1%	-12%	Tau TEM fibril=2*;tau fibril sed=69*
CN(C)c1ccc(/C=N/NC(=O)c2cc(-c3ccc4c(c3)OCO4)n[nH]2)cc1	11%	2.5µM*	u	-2%	-3%
Nc1cc(Cl)nc(C(=O)O)c1Cl	x	x	x	-4%[201 µM]	-2%[201 µM]

Compound activity (PubChem)
